Compounds with a hit are over-represented: about 6.7% of the library has one in this group of screens.
KB-3-1 cytotox: kills parental KB-3-1 adenocarcinoma cells; Potency, µM (highest dose often 46.1 µM), usual class: cytotoxic; KB-3-1 viability, CellTiter-Glo ATP luminescence, 72 h; AID 1347075; 1.4% of 400,000 active; further: nearly all actives have a fitted effect of over 60% in size
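Screening of KB-3-1 cells (DMEM, 10% FBS, phenol-red free) ran from lowest to highest compound concentration; after 72 h at 37 °C viability was read luminescently and curves fitted.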
MCF10A rerep: induces DNA re-replication in MCF 10a normal breast cells; Potency, µM (series often up to 46.1 µM), actives largely listed as activators; 2.9% of 350,000 active; MCF 10A DNA re-replication, Hoechst nuclear intensity, 48 h; AID 624296; further: nearly all actives have a fitted effect of over 50% in size
KB-V1 cytotox: kills drug-selected multidrug resistant KB-V1 cells | AID 1347076 | Potency, µM (series often up to 46.1 µM), most hits filed as cytotoxic | 3.4% of 400,000 active | KB-V1 MDR cells viability, CellTiter-Glo, 72 h; further: nearly all actives have a fitted effect of over 60% in size
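In this primary screen, KB-V1 cells overexpressing P-gp are incubated with library compounds (lowest to highest concentration) for 72 h at 37 degrees C before a luminescent ATP viability read.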
SW480 rerep: inducers of DNA re-replication in SW480 colon cancer cells; 1.8% of 340,000 active; SW480 DNA re-replication, Hoechst DNA content imaging, 48 h; Potency, µM (titrated, usually from 46.1 µM), actives largely listed as activators; further: nearly all actives have a fitted effect of over 55% in size
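SW480 cells exposed to compounds for 48 hr at 37 C, 5% CO2, then Hoechst-stained 40 min. Nuclear DNA content imaged by fluorescence scanning (405 nm excitation, 500-530 nm emission); re-replication scored as increased high-intensity nuclei.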
PINK1 modulator: changes PINK1 expression; PINK1 immunofluorescence, high-content cytometry, 24 h; Potency, µM (top dose mostly 76.6 µM), actives largely listed as activators; 0.2% of 410,000 active; AID 624263; active means well fitted activation curve with a large enough effect; inconclusive means small, poorly fitted or top-dose-only effect; cell line not stated here; further: nearly all actives have a fitted effect of over 65% in size
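Stable cell line, 250 cells/well, 12 h attachment; compounds pinned at 5 concentrations, 24 h; CCCP control. Fixed with nuclear dye, primary antibodies 12 h at 10 degrees C, secondary plus cell stain; laser-scanning cytometer read.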
Numbers stand for hits; 0 = inactive; ? = inconclusive; - = not tested or not shown. Unless noted, the call rests on the fitted dose curve; in most records, active means well fitted curve in the direction sought with a large enough effect; inconclusive means small, poorly fitted or top-dose-only effect, or another doubt; inactive means no such curve, though single readings can be large; an effect the other way counts as inactive or inconclusive.

SMILES | KB-3-1 cytotox | MCF10A rerep | KB-V1 cytotox | SW480 rerep | PINK1 modulator
Cc1ccc(C)c(N2CCN(C(=O)C3CCCCN3S(=O)(=O)c3ccc(F)cc3)CC2)c1 (configuration not stated) | ? | 0 | 2.59µM | 0 | 0
COC(=O)c1cc(CSc2nnc(NC3CCCCC3)s2)oc1C | ? | 0 | 20.6µM | 0 | 0
O=C1COc2ccccc2C(c2nc3ccccc3[nH]2)N1Cc1ccccc1 (configuration not stated) | 0 | - | 0 | - | 0
Cc1cc(C)n2nc(C(=O)OCC(=O)c3ccc(F)cc3)nc2n1 | 0 | 0 | 0 | 0 | 0
C/C(=N\NC(=O)c1c(Cl)c(C)nn1C)c1ccc(NC(=O)C2CCC2)cc1 | 1µM | ? | 3.3µM | 1.8µM | 0
CN(C)c1ccc(/C=C2\C(=O)Nc3ccccc32)cc1 | 0 | - | 0 | - | 0
c1ccc2c(c1)nc(Nc1ccc(N3CCCCC3)cc1)c1nncn12 | 0 | ? | 0 | 0 | 0
CCOc1ccc(CN2CCOc3ccc(C(O)c4cccnc4)cc3C2)cc1 (configuration not stated) | - | - | - | - | 0
Cc1nc(NC(=O)c2ccccc2)sc1-c1csc(NCc2ccccc2)n1 | 0 | 0 | 0 | 0 | 0
CCOc1ccc(NC(=O)CN(C)C(=O)CC2CCCC2)cc1OCC | ? | 0 | 0 | ? | 0
CCc1nc(N2CCCCC2C)c2oc3ccccc3c2n1 (configuration not stated) | ? | ? | 7.31µM | ? | 0
Cc1ccc(C)c(S(=O)(=O)Nc2ccc(C(=O)NCC(c3ccco3)N(C)C)cc2)c1 (configuration not stated) | 0 | 0 | 0 | 0 | 0
CNC(=O)C(C)c1ncc(C(F)(F)F)cc1Cl (configuration not stated) | 0 | 0 | 0 | 0 | 0
O=C(CN(C(=O)Cn1nnc(-c2ccc(F)cc2)n1)c1ccc(F)c(Cl)c1)NCC1CCCO1 (configuration not stated) | 0 | 0 | 0 | 0 | 0
Cc1nn2c(N3CCN(C)CC3)cc(C(C)(C)C)nc2c1-c1ccccc1 | ? | ? | ? | ? | 0
CC(C)Oc1ccc(CN2CCc3nc(Nc4ccc5c(c4)OCCO5)ncc3C2)cc1 | 0 | - | 0 | - | 0
COc1cn(-c2ccccc2)nc1C(=O)Nc1ccc(C)cc1 | 0 | 0 | 0 | ? | 0
CC(=O)N/N=C/c1cc(C(C)(C)C)cc(/C=N/NC(C)=O)c1O | 0 | 15µM | ? | 3.3µM | 0
O=C(C[n+]1cc(-c2ccccc2)n2c1CCC2)N1c2ccccc2Sc2ccccc21 | 6.5µM | ? | 0 | 0 | 0
CC(C(=O)NCc1ccccc1)n1c(-c2ccc3c(c2)CCO3)nc2ccccc21 (configuration not stated) | 0 | - | ? | - | -
O=S(=O)(c1ccc(Cl)cc1)c1snnc1-c1ccccc1 | 5.8µM | ? | ? | ? | 0
CS(=O)(=O)NCc1ccccc1Br | ? | - | 0 | - | -
Cc1ccc(S(=O)(=O)N2CCN(c3nc(-c4cccs4)nc4nc[nH]c34)CC2)cc1 | - | - | - | - | 0
Cc1ccccc1NC(=S)N1CCN(Cc2ccccc2)CC1 | 0 | 0 | 0 | 0 | 0
O=C(Nc1ccccc1Br)c1ccc(N2CCCC2=O)cc1 | 0 | 0 | ? | 0 | 0
SMILES | KB-3-1 cytotox | MCF10A rerep | KB-V1 cytotox | SW480 rerep | PINK1 modulator
OCC(CO)(CO)N=Cc1c(O)ccc2ccccc12 | 0 | 8.2µM | ? | 0 | 0
O=C(c1ccc(Cl)cc1)C(CN1CCCC1)c1ccccc1 (configuration not stated) | ? | 4.1µM | 0 | ? | 0
CCC(C)n1c(=N)c(C(=O)NC2CCCCC2)cc2c(=O)n3cc(C)ccc3nc21 (configuration not stated) | 0 | - | ? | - | 0
N#Cc1c(NC(=O)CSc2ncn[nH]2)sc2c1CCCC2 | ? | ? | ? | 0 | 0
Cc1cccc(Cc2cnc(N3C(=N)SC(C)C3=O)s2)c1 (configuration not stated) | 0 | 0 | ? | 0 | 0
COc1ccc(NC(=O)N2CCC3(CC2)CCN(S(C)(=O)=O)CC3)cc1 | - | - | - | - | 0
COc1ccc(CN2C(=O)[C@@H]3Cc4c([nH]c5ccccc45)C(C)(C)N3C2=O)cc1 | 18.4µM | 0 | ? | 0 | 0
CC(C)(C)S(=O)(=O)/C(C#N)=C/Nc1ccccn1 | 0 | 0 | 0 | 0 | 0
CC(C)CCN(CCC(C)C)CC(O)Cn1c2ccccc2c(=O)c2ccccc21 (configuration not stated) | 0 | 3.26µM | ? | ? | 0
CCCCCc1c(-c2ccc(F)cc2)ncn1CCc1ccccc1OC | 18.4µM | - | 11.6µM | - | 0
COc1ccc(/C=C/C(=O)c2ccc([N+](=O)[O-])o2)cc1 | 18.4µM | 2.31µM | ? | 11.6µM | 0
C=CCSc1nc2ccccc2n1C(=O)/C=C/c1cc(OC)c(OC)c(OC)c1 | 0 | 3.3µM | ? | ? | 0
CC1CC(C)(C)NC(=S)N1CCCC(=O)Nc1ccc(Br)cc1 (configuration not stated) | 0 | 0 | 23.1µM | 0 | 0
O=C(CCCO)NNc1c2ccccc2nc2ccccc12 | 0 | 0 | 0 | ? | 0
COc1ccc2c(c1OC)C(=O)N(c1cccc(C)c1)C2 | 0 | 0 | 0 | 0 | 0
CCN(CC)c1ccc(NC(=O)c2c(C)nn(-c3ccc(F)cc3)c2-n2cccc2)c(C)c1 | ? | - | 21µM | - | 0
C[C@H]1CN([C@@H](C)CO)C(=O)Cc2cc(NC(=O)CCC(F)(F)F)ccc2O[C@H]1CN(C)S(=O)(=O)c1ccc(Cl)cc1 | 4.6µM | 4.6µM | 0 | 3.3µM | 0
CCn1c2ccccc2c2cc(NC(=O)CSc3nnc(-c4cccc(C)c4)o3)ccc21 | 23.1µM | ? | ? | ? | 0
COc1ccc(CN2CC[C@H]3C=CC[C@@H](C(=O)Nc4ccc(Cl)cc4Cl)[C@H]3C2=O)cc1OC | 0 | - | ? | - | -
Cc1occc1C(=O)NC(C)CCc1ccccc1 (configuration not stated) | 0 | 20.6µM | 0 | 0 | 0
CC(NC(=O)CC(c1ccccc1)c1cc(Cl)ccc1O)c1ccccc1 (configuration not stated) | ? | ? | 21µM | 0 | 0
CC(C)Cc1nc2sc3c(=O)[nH]cnc3c2c2c1CCC2 | 0 | 0 | 16.4µM | 0 | 0
Cc1ccc(NNC(=O)C(O)(c2cccc(C(F)(F)F)c2)c2cccc(C(F)(F)F)c2)cc1 | 16.4µM | 11.6µM | ? | ? | ?
COc1ccccc1NC(=O)C1=C(C)Nc2c(C(=O)Nc3ccc(F)cc3)cnn2C1c1cccc([N+](=O)[O-])c1 (configuration not stated) | - | - | - | - | 0
CCOC(=O)[C@]12CCCC=C1N(Cc1ccccc1)C(=O)[C@H](CC(=O)NCC13CC4CC(CC(C4)C1)C3)C2 | 18.4µM | - | 20.6µM | - | -
SMILES | KB-3-1 cytotox | MCF10A rerep | KB-V1 cytotox | SW480 rerep | PINK1 modulator
O=C(COC(=O)c1cc([N+](=O)[O-])ccc1NCCO)NCc1cccs1 | 0 | 0.651µM | 0 | 0 | 0
CCc1nn2cc(C(=O)c3ccccc3O)cnc2c1-c1ccc(F)cc1 | 0 | ? | ? | 0 | 0
CCOC(=O)N1CCN(c2ccc(S(=O)(=O)N3CCOCC3)cn2)CC1 | - | ? | - | 0 | 0
COc1cccc(OCc2cc(=O)n3c(-c4ccccc4)csc3n2)c1 | 0 | - | 0 | - | 0
COc1ccc(C(CC(=O)O)c2ccc3c(c2)OCO3)cc1 (configuration not stated) | 0 | 0 | 0 | ? | 0
CCc1nc2c(OCC3CCCCC3)cccn2c1N(C)C(=O)c1ccccc1F | 0 | - | ? | - | 0

Assay outcomes from PubChem.
